# PubChem BioAssay (Tox21)
# Several values for one entry are separate records, joined by “and”; a condition that tells them apart may be missing. Equal values may be shown once. Inconclusive results are not listed. Entries that show only a call come without a potency. A structure can be active in one record and inactive in another. Activity calls are given as the source filed them. Unless noted, the call rests on the fitted dose curve; in most records, active means well fitted curve in the direction sought with a large enough effect in the repeat runs; inconclusive means weak or mixed curves; inactive means no such curve, though single readings can be large; an effect the other way counts as inactive or inconclusive.
# Experiments:
# [1] = qHTS assay to identify aromatase inhibitors - cell viability counter screen (AID 743084);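 further: cells stimulated with testosterone during compound exposure; nearly all actives have a fitted effect of over 55% in size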
# [2] = qHTS assay to identify small molecule that activate the aryl hydrocarbon receptor (AhR) signaling pathway - cell viability counter screen (AID 743086);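 further: HepG2 liver cells carrying the AhR DRE luciferase reporter; series mostly up to about 70 µM; nearly all actives have a fitted effect of over 45% in size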
# Outline: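 HepG2-AhR-luc (HG2L7.5c1) cells, 4000/well, were preincubated 5 h at 37C, exposed to compound in qHTS format for 24 hr at 37C, then given CellTiter-Fluor for 30 min; viability was read as fluorescence in the reporter wells.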
# [3] = biological target: Peroxisome proliferator-activated receptor gamma (Homo sapiens) (UniProt P37231); assay: qHTS assay to identify small molecule agonists of the peroxisome proliferator-activated receptor gamma (PPARg) signaling pathway (AID 743094; active means well fitted activation curve with a large enough effect in the signal ratio in the repeat runs, not every such curve was filed as active; the % refers to the signal ratio)
# Chain of Peroxisome proliferator-activated receptor gamma (Homo sapiens) (P37231 whole entry, looked up): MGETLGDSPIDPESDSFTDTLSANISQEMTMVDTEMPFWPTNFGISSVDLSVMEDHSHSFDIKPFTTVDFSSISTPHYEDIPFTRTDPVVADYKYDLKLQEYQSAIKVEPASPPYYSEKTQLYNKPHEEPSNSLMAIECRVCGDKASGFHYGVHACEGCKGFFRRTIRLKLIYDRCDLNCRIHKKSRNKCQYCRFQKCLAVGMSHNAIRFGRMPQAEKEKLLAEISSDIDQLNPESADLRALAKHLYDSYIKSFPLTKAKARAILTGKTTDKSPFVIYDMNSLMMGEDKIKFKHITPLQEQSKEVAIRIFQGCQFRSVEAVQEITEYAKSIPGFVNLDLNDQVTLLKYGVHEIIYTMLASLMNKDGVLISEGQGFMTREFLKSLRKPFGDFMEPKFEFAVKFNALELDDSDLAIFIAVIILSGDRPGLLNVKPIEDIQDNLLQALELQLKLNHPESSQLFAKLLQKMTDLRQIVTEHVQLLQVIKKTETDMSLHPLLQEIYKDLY
# Outline: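 Fluorescence-based beta-lactamase readout in HEK293H PPARg UAS-bla cells after 17 h compound exposure (37C) and 1 h B/G FRET substrate incubation at room temperature.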
# [4] = biological target: Peroxisome proliferator-activated receptor gamma (Homo sapiens) (UniProt P37231); assay: qHTS assay to identify small molecule antagonists of the peroxisome proliferator-activated receptor gamma (PPARg) signaling pathway (AID 743191; calls by dose curve; further: series mostly up to about 63 µM; nearly all actives have a fitted effect of over 30% in size)
# Outline: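 GeneBLAzer PPARg UAS-bla HEK293H cells carrying a UAS-driven beta-lactamase reporter were plated at 3000 cells/well, preincubated 5 h at 37C, then given compound for 17 h at 37C; LiveBLAzer B/G FRET substrate was read after 1 h at room temperature.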
# [5] = qHTS assay to identify small molecule antagonists of the peroxisome proliferator-activated receptor gamma (PPARg) signaling pathway - cell viability counter screen (AID 743194); further: nearly all actives have a fitted effect of over 55% in size
# Outline: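 PPARg-UAS-bla HEK293H cells were plated, rested 5 h at 37 C, then treated with compounds plus rosiglitazone (50 nM final) for 17 h at 37 C; viability was then read by CellTiter-Glo luminescence after 30 min at room temperature.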
# [6] = qHTS assay for small molecule agonists of the antioxidant response element (ARE) signaling pathway (AID 743202; active means well fitted activation curve with a large enough effect in the signal ratio in the repeat runs, not every such curve was filed as active; the % refers to the signal ratio; further: potency means the concentration at half of the fitted maximal effect)
# Outline: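 Steps: seed ARE-bla HepG2 cells (2,000/well); incubate 5 h at 37 C; add compounds by pin tool; incubate 16 h at 37 C; add FRET substrate; read fluorescence after 2 h at RT.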
# [7] = qHTS assay for small molecule agonists of the antioxidant response element (ARE) signaling pathway - cell viability counter screen (AID 743203; calls by dose curve; further: nearly all actives have a fitted effect of over 55% in size)
# Outline: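 Parallel cytotoxicity read-out for the ARE-bla screen: HepG2 reporter cells, 16 hrs with compounds, then CellTiter-Glo luminescence.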
# [8] = qHTS assay for small molecule activators of the heat shock response signaling pathway - cell viability counter screen (AID 743209); further: nearly all actives have a fitted effect of over 50% in size
# Outline: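 To flag cytotoxic compounds, HSE-bla HeLa cells plated at 1500 cells/well were dosed for 5 h at 37 C, followed by the reporter FRET read and then CellTiter-Glo, with luminescence recorded 30 min after reagent addition.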
# [9] = qHTS assay for small molecule activators of the heat shock response signaling pathway (AID 743210; active means well fitted activation curve with a large enough effect in the signal ratio in the repeat runs, with a control signal flat, not every such curve was filed as active; the % refers to the signal ratio; further: potency means the concentration at half of the fitted maximal effect;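 on activation: HeLa cells with beta-lactamase reporter driven by heat shock elements; series mostly up to about 63 µM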)
# Outline: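 Activation of heat shock element-controlled beta-lactamase expression is measured in HeLa cells by LiveBLAzer FRET fluorescence, with compound exposure lasting 5 h at 37 C and substrate loading 2.5 h at room temperature.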
# [10] = qHTS assay to identify small molecule agonists of the peroxisome proliferator-activated receptor delta (PPARd) signaling pathway - cell viability counter screen (AID 743211); further: nearly all actives have a fitted effect of over 55% in size
# Outline: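 Multiplexed format: after the 2 h room-temperature LiveBLAzer B/G FRET step, CellTiter-Glo was added to the same wells. Luminescence after 30 min gave cell viability; compound exposure was 17 h at 37C.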
# [11] = qHTS assay to identify small molecule antagonists of the peroxisome proliferator-activated receptor delta (PPARd) signaling pathway - cell viability counter screen (AID 743213); further: nearly all actives have a fitted effect of over 50% in size
# Outline: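 HEK293H PPARd UAS-bla cells, 5 h pre-incubation, compound + L165041 300 nM final, 17 h 37 C; B/G FRET substrate 2 h RT; then CellTiter-Glo 30 min RT, luminescence.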
# [12] = biological target: Bile acid receptor (Homo sapiens) (UniProt Q96RI1); assay: qHTS assay to identify small molecule antagonists of the farnesoid-X-receptor (FXR) signaling pathway (AID 743217; active means well fitted inhibition curve with a large enough effect in the signal ratio in the repeat runs, not every such curve was filed as active; the % refers to the signal ratio)
# Chain of Bile acid receptor (Homo sapiens) (Q96RI1 whole entry, looked up): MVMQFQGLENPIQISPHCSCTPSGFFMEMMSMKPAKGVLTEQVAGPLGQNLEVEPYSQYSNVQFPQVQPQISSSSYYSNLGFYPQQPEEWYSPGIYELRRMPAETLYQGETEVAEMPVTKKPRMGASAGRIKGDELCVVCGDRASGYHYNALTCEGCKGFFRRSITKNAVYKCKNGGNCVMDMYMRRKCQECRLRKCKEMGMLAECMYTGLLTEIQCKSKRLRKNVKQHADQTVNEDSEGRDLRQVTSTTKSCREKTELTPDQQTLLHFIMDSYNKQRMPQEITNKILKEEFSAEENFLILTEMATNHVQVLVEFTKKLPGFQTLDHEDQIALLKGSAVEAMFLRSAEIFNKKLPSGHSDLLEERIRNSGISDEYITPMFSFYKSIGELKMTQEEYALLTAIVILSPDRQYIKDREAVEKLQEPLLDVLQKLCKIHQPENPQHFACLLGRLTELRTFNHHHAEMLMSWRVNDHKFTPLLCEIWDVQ
# Outline: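 Quantitative HTS, beta-lactamase reporter format: FXR-UAS-bla HEK 293T cells co-treated 16 h at 37 °C with compounds and 50 uM final chenodeoxycholic acid, then read by B/G FRET fluorescence.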
# [13] = qHTS assay to identify small molecule agonists of the farnesoid-X-receptor (FXR) signaling pathway - cell viability counter screen (AID 743218); further: nearly all actives have a fitted effect of over 45% in size
# Outline: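 Same-well cytotoxicity check on FXR-UAS-bla HEK 293T cells: 5 h attachment, 16 h compound at 37 C, CellTiter-Glo luminescence read at room temperature after 30 min.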
# [14] = biological target: Bile acid receptor (Homo sapiens) (UniProt Q96RI1); assay: qHTS assay to identify small molecule agonists of the farnesoid-X-receptor (FXR) signaling pathway (AID 743220; active means well fitted activation curve with a large enough effect in the signal ratio in the repeat runs, not every such curve was filed as active; the % refers to the signal ratio)
# Outline: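 FXR-UAS-bla HEK 293T cells carrying a UAS-driven beta-lactamase reporter were plated for 5 h at 37C/5% CO2, then exposed to DMSO-dissolved Tox21 10K compounds for 16 h at 37C. A LiveBLAzer B/G FRET substrate was loaded for 2 h at room temperature before fluorescence reading.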
# [15] = qHTS assay to identify small molecule antagonists of the farnesoid-X-receptor (FXR) signaling pathway - cell viability counter screen (AID 743221; active means well fitted cell-killing curve with a large enough effect in the repeat runs, not every such curve was filed as active; further: nearly all actives have a fitted effect of over 50% in size; further: potency means the concentration at half of the fitted maximal effect)
# Outline: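 CellTiter-Glo, 30 min RT, luminescence; same wells as the LiveBLAzer FRET read. Cells: FXR-UAS-bla HEK 293T. Treatment: compound with chenodeoxycholic acid 50 uM final, 16 h at 37 C.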
# [16] = biological target: Vitamin D3 receptor (Homo sapiens) (UniProt P11473); assay: qHTS assay to identify small molecule agonists of the vitamin D receptor (VDR) signaling pathway (AID 743222; calls by dose curve)
# Chain of Vitamin D3 receptor (Homo sapiens) (P11473 whole entry, looked up): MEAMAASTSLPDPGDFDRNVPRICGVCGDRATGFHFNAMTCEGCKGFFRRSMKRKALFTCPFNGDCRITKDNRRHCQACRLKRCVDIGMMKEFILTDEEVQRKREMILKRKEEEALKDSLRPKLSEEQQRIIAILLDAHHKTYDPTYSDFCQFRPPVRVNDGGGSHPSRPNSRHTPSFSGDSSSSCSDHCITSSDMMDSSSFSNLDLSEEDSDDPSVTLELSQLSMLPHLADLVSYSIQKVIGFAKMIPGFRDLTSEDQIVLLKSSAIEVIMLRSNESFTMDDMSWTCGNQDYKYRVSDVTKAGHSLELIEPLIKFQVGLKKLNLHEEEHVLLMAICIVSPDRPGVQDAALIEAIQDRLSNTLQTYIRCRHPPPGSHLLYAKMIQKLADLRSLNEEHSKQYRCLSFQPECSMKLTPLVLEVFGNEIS
# Outline: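 Using LiveBLAzer B/G FRET detection, agonism was scored in VDR-bla cells exposed overnight (16 h, 37C) to DMSO-dissolved compounds; substrate incubation was 2 h at room temperature.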
# [17] = biological target: Vitamin D3 receptor (Homo sapiens) (UniProt P11473); assay: qHTS assay to identify small molecule antagonists of the vitamin D receptor (VDR) signaling pathway (AID 743223; active means well fitted inhibition curve with a large enough effect in the signal ratio in the repeat runs, not every such curve was filed as active; the % refers to the signal ratio)
# Outline: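 After VDR-bla cells are plated and left 4 h at 37C, DMSO-dissolved compounds and 3 nM (final) calcitriol agonist are added. Incubation continues 16 h at 37C; FRET beta-lactamase substrate then develops 2 h at room temperature.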
# [18] = biological target: Aryl hydrocarbon receptor (Homo sapiens) (UniProt P35869); assay: qHTS assay to identify small molecule that activate the aryl hydrocarbon receptor (AhR) signaling pathway (AID 743085); further: nearly all actives have a fitted effect of over 15% in size; further: potency means the concentration at half of the fitted maximal effect;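 on activation: HG2L7.5c1 human HepG2 liver cells with stably integrated DRE-driven firefly reporter; series mostly up to about 70 µM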
# Chain of Aryl hydrocarbon receptor (Homo sapiens) (P35869 whole entry, looked up): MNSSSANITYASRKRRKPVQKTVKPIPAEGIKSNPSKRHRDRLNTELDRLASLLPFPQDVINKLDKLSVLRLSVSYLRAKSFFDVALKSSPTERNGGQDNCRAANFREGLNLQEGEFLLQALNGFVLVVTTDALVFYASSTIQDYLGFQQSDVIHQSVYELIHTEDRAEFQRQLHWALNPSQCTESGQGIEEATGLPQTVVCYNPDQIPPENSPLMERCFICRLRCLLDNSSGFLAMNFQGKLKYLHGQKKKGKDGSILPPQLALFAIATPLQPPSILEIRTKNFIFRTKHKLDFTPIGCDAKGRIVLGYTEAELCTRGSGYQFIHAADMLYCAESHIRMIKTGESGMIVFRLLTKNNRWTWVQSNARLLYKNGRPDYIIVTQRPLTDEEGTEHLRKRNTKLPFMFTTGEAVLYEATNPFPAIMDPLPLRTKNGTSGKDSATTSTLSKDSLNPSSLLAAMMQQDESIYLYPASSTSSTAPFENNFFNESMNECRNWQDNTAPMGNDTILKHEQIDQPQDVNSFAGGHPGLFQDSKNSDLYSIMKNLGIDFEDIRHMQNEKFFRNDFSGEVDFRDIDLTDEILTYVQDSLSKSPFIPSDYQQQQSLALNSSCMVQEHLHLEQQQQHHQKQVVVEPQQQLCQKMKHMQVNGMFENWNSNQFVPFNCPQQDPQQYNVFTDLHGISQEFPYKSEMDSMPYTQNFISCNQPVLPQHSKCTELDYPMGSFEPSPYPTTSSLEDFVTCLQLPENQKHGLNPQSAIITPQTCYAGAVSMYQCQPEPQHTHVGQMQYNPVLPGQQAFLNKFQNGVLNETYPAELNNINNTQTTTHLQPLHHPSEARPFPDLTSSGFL
# Outline: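 Reporter assay in engineered HepG2 line HG2L7.5c1, whose plasmid carries twenty dioxin responsive elements upstream of firefly luciferase. Treatment lasted 24 h at 37C; ONE-Glo luminescence gauged induction.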
# [19] = biological target: Peroxisome proliferator-activated receptor delta (Homo sapiens) (UniProt Q03181); assay: qHTS assay to identify small molecule agonists of the peroxisome proliferator-activated receptor delta (PPARd) signaling pathway (AID 743212; calls by dose curve)
# Chain of Peroxisome proliferator-activated receptor delta (Homo sapiens) (Q03181 whole entry, looked up): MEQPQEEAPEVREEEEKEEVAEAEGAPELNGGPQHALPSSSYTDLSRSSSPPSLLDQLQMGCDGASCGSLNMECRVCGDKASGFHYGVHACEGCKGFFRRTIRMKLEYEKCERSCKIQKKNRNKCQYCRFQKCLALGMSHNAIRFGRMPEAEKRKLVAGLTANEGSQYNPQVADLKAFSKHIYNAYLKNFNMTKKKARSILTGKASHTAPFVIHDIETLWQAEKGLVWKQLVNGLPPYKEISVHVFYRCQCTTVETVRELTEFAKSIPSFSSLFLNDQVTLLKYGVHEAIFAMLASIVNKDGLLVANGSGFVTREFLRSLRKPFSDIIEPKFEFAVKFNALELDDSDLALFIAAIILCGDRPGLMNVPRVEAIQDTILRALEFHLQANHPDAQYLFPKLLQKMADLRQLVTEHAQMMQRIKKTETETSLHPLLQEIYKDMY
# Outline: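 Cells expressing a UAS-driven beta-lactamase reporter (PPARd-bla HEK293H) were given test compounds after a 5 h settle and kept at 37 C. Reporter activity was then measured as FRET fluorescence using LiveBLAzer B/G substrate.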
# [20] = biological target: Peroxisome proliferator-activated receptor delta (Homo sapiens) (UniProt Q03181); assay: qHTS assay to identify small molecule antagonists of the peroxisome proliferator-activated receptor delta (PPARd) signaling pathway (AID 743215; active means well fitted inhibition curve with a large enough effect in the signal ratio in the repeat runs, not every such curve was filed as active; the % refers to the signal ratio;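 further: cells stimulated with agonist L165041 at 300 nM final during compound exposure; series mostly up to about 62 µM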)
# Outline: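 Screen format: qHTS, antagonist mode. HEK293H PPARd-bla cells received compound and 300 nM L165041 (final), 17 h, 37 C. Beta-lactamase detected via FRET substrate fluorescence, 2 h, room temperature.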
Compound,Potency [1],outcome [2],outcome [3],outcome [4],outcome [5],Potency [6],outcome [7],outcome [8],Potency [9],outcome [10],outcome [11],outcome [12],Potency [13],outcome [14],Potency [15],outcome [16],outcome [17],Potency [18],outcome [19],Potency [20]
CCCCOC(=O)COc1ccc(Cl)cc1Cl,inactive,inactive,inactive,inactive,inactive,inactive,inactive,inactive,inactive,inactive,inactive,inactive,inactive,inactive,inactive,inactive,inactive,–,–,–
O=C(O)CCCCCCCCCCC(=O)O,inactive,inactive,–,–,inactive,inactive,inactive,inactive,inactive,inactive,–,inactive,inactive,inactive,inactive,inactive,inactive,inactive,inactive,inactive
COc1ccc(Cl)cc1C(=O)NCCc1ccc(S(=O)(=O)NC(=O)NC2CCCCC2)cc1,inactive,inactive,inactive,–,inactive,–,inactive,inactive,inactive,inactive,inactive,inactive,inactive,inactive,inactive,–,–,inactive,–,inactive
COCCCOc1ccnc(CS(=O)c2nc3ccccc3[nH]2)c1C (stereo not given),inactive,–,–,–,inactive,6.09 µM (active),inactive,inactive,inactive,inactive,inactive,–,inactive,–,inactive,–,–,9.44 µM (active) and 3.05 µM (active),–,–
CCCSc1ccc2nc(NC(=O)OC)[nH]c2c1,inactive,inactive,–,–,inactive,inactive,inactive,inactive,16.7 µM (active),inactive,inactive,–,inactive,–,–,inactive,–,4.52 µM (active) and 34.4 µM (active),–,–
c1ccc(OCCOc2ccccc2)cc1,inactive,inactive,inactive,inactive,inactive,inactive,inactive,inactive,inactive,inactive,inactive,–,inactive,–,inactive,inactive,inactive,–,–,inactive
CC1=CC(=O)NS(=O)(=O)O1,inactive,inactive,–,–,inactive,inactive,inactive,inactive,inactive,inactive,–,inactive,inactive,inactive,inactive,inactive,inactive,inactive,–,–
C[C@H]1C[C@H]2[C@@H]3CCC4=CC(=O)C=C[C@]4(C)[C@@]3(F)[C@@H](O)C[C@]2(C)[C@@]1(O)C(=O)CO,inactive,inactive,–,–,inactive,inactive,inactive,inactive,inactive,inactive,–,–,inactive,–,inactive,–,–,inactive,inactive,inactive
O=S(=O)(O)c1ccc2ccccc2c1,inactive,inactive,inactive,inactive,inactive,inactive,inactive,inactive,inactive,inactive,–,inactive,inactive,inactive,inactive and 34.8 µM (active),inactive,inactive,–,–,inactive
C=C(C)C(=O)OCCOCCOCCOC(=O)C(=C)C,inactive,inactive,inactive,–,inactive,–,inactive,inactive,inactive,inactive,–,–,inactive,–,inactive,inactive,inactive,inactive,–,–
CC(C)(C)[C@@H](O)[C@@H](Cc1ccc(Cl)cc1)n1cncn1,inactive,inactive,inactive,inactive,inactive,inactive,inactive,inactive,inactive,inactive,–,inactive,inactive,inactive,inactive,inactive,inactive,–,inactive,inactive
COc1ccc2cc([C@H](C)C(=O)O)ccc2c1,inactive,inactive,–,–,inactive,inactive,inactive,inactive,–,inactive,–,–,inactive,–,inactive,inactive,inactive,–,–,–
CC(c1cc2ccccc2s1)N(O)C(N)=O (stereo not given),inactive,inactive,–,–,inactive,inactive,inactive,inactive,inactive,inactive,inactive,–,inactive,–,inactive,inactive,inactive,–,inactive,inactive
